CYP2C9 inh: human CYP2C9 inhibition; CYP2C9 Supersomes, luciferin-H conversion, luminescence; hit rate 20% among 96,000; inhibition, % at 5 µM;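 active means blocking of liver enzyme CYP2C9 beyond about 50% at 5 µM, limit read from the data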
CYP2C19 inhib: human CYP2C19 inhibition | P33261 | CYP2C19 Supersomes, luciferin-H EGE luminescence, 30 min | inhibition, % at 5 µM | hit rate 21% among 96,000 | AID 778;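 active means CYP2C19 inhibition above a set limit at 5 µM in the primary screen, cut at about 50% in these data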
Target sequence (P33261 whole entry, looked up): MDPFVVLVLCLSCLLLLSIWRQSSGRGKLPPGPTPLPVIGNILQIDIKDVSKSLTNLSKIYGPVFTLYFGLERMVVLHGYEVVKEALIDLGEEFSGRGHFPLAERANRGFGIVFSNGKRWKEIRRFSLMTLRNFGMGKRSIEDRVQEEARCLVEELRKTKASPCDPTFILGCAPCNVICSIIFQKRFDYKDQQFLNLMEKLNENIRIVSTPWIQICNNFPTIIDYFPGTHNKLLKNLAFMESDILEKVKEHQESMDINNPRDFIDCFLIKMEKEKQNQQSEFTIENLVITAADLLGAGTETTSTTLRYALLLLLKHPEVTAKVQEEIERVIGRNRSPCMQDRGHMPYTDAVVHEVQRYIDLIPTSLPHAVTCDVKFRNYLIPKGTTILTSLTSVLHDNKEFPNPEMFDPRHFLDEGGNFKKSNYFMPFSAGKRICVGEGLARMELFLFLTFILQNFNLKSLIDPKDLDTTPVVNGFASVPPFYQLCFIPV
CYP2C19 act: activators of human cytochrome P450 2C19; P33261; recombinant CYP2C19, luciferin-H EGE luminescence; stronger effect = higher value; 0 = fully inhibited enzyme, 1 = untreated enzyme; activation factor at 5 µM; 96,000 tested, under 10 active;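 active means activation factor of at least 2 at 5 µM in the primary screen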
CYP2C9 act: increases human cytochrome P450 2C9 activity | recombinant CYP2C9, luciferin-H conversion, luminescence; stronger effect = higher value; factor 1 = untreated enzyme, 0 = blocked | activation factor at 5 µM | hit rate 1.4% among 96,000 | AID 1024;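 active means activation factor of 2 or more for CYP2C9 at a 5 µM dose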
CD11b adhes inh: blocks human CD11b/CD18 adhesion to fibrinogen | P05107+P11215 | K562 CD11b/CD18 adhesion to fibrinogen, ATPlite luminescence; Mn2+ added to activate the integrin | inhibition, % at 10 µM | hit rate 0.54% among 93,000;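 active means primary inhibition of 50% or more at 10 µM, then 40% or more on retest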
CD11b adhes enh: enhancers of human CD11b/CD18 binding to fibrinogen; activation, % at 10 µM; K562 CD11b/CD18 adhesion to fibrinogen, ATPlite luminescence; AID 1499; P05107+P11215; hit rate 0.07% among 93,000;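 active means 10 µM primary screen giving 50% or more activity, confirmed by 40% or more on retest at that dose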
A number is an active result; n = inactive; x = no result shown. The list is not random: actives were taken first. Their share in the collection is about 28%.

SMILES	CYP2C9 inh	CYP2C19 inhib	CYP2C19 act	CYP2C9 act	CD11b adhes inh	CD11b adhes enh
O=C(O)CCS(=O)(=O)Cc1ccccc1F	n	n	n	n	n	n
Cc1[nH]nc2c1C(c1ccc3c(c1)OCO3)C(C#N)=C(N)O2 (centres undefined)	56.9	59.8	n	n	n	n
CN(C)S(=O)(=O)c1cccc(C(=O)NC2CCCc3ccccc32)c1 (centres undefined)	n	n	n	n	n	n
CC(C)c1nc(N2CCCC2)c(C#N)c2c1CCCC2	54.6	53.8	n	n	n	n
O=C(CCN1c2ccccc2Sc2ccccc21)OCC(=O)N1CCN(C(=O)c2ccco2)CC1	n	n	n	n	n	n
COc1cc([N+](=O)[O-])ccc1NC(=S)Nc1cc(C(=O)OC(C)C)cc(C(=O)OC(C)C)c1	x	x	x	x	n	n
Cn1cc(SCC(=O)Nc2ccc3c(c2)OCO3)c2ccccc21	65	100	n	n	n	n
COc1ccc(/C=C(/C#N)C(=O)Nc2ccccc2C)cc1C(=O)O	x	x	x	x	n	n
Cc1cccc2sc(NC(=O)CN(C)S(=O)(=O)c3cccs3)nc12	58.9	94.2	n	n	n	n
O=C(Nc1ccccc1)/C(=C\c1ccncc1)NC(=O)c1ccccc1	96	100	n	n	x	x
O=C1C2CCCN2C(c2cccc(Br)c2)N1c1ccc(F)cc1 (centres undefined)	n	n	n	n	n	n
Cc1cc(NCc2ccccn2)nc2ccccc12	n	56.2	n	3	n	n
Cc1ccc(CNC(=O)c2oc3ccc(S(=O)(=O)N4CCC5(CC4)OCCO5)cc3c2C)cc1	65	n	n	n	n	n
Cn1c(=O)c(=O)n(C)c2cc(S(=O)(=O)N3CCOCC3)ccc21	n	n	n	n	n	n
CCOC(=O)C1CCN(C(=O)C2CCN(S(=O)(=O)c3cc(Cl)ccc3Cl)CC2)CC1	n	n	n	2.4	n	n
CCOc1ccccc1NC(=O)Cc1ccccc1OC	n	58	n	2.2	n	n
O=C(CCC1N=C2c3ccccc3N=C(SCc3ccc(F)cc3)N2C1=O)NCc1ccco1 (centres undefined)	65	n	n	n	n	n
Cc1cccc(S(=O)(=O)NCCC(=O)OC(C)C(=O)NC(=O)NC2CCCCC2)c1 (centres undefined)	56	n	n	n	n	n
Cc1ccc(S(=O)(=O)N/N=C\c2cn(-c3ccccc3)nc2-c2ccccc2)cc1	66.8	n	n	n	x	x
CCOC(=O)c1c(C)[nH]c(C(=O)COC(=O)c2[nH]c(C)c(C(C)=O)c2C)c1C	n	n	n	n	n	n
CC(=O)N1N=C(c2ccc(Cl)cc2)OC1c1ccc(C(C)C)cc1 (centres undefined)	n	55	n	n	x	x
COC(=O)c1ccccc1NC(=O)C1CCCN(S(=O)(=O)c2ccccc2)C1 (centres undefined)	n	n	n	n	n	n
COc1ccc2[nH]c(=O)c(CN(CCc3cccc(C)c3)C(C)=O)cc2c1	63	86	n	n	n	n
Cc1cc(C)nc(N(C#N)CCOc2ccccc2)n1	n	n	n	n	n	n
O=C(c1ccco1)N1CCN(C(=O)C2CCN(S(=O)(=O)Cc3ccccc3)CC2)CC1	n	n	n	n	n	n
SMILES	CYP2C9 inh	CYP2C19 inhib	CYP2C19 act	CYP2C9 act	CD11b adhes inh	CD11b adhes enh
O=C(OCc1cc2ccccc2[nH]c1=O)c1ccccc1	n	59	n	n	n	n
CCN(CC)S(=O)(=O)c1ccc(NC(=O)c2cc(C(=O)OC)cc([N+](=O)[O-])c2)cc1	x	x	x	x	n	n
COc1cc(C(=O)OC(C)CN2CCOCC2)cc(OC)c1OC (centres undefined)	n	n	n	n	n	n
COc1cc(C)ccc1OCCCON1C(=O)CCC1=O	n	n	n	n	n	n
CCOC(=O)COc1ccc(S(=O)(=O)NCc2cccnc2)cc1	n	n	n	n	n	n
CC(C)N1C(=S)SC2CS(=O)(=O)C=C21 (centres undefined)	n	n	n	n	n	n
CCOc1ccccc1Nc1nc(-c2sc(NC(=O)c3ccccc3)nc2C)cs1	n	n	n	n	n	n
CC(NS(=O)(=O)c1ccccc1)C(c1cccs1)N1CCN(c2ccccc2)CC1 (centres undefined)	n	n	n	n	n	n
Cc1ccc(-c2noc(CCC(=O)NCc3ccc4c(c3)OCO4)n2)cc1	n	n	n	n	n	n
COc1cc(NC(=O)c2ccco2)c(OC)cc1NC(=O)CCC(=O)Nc1cc(C)ccc1C	n	n	n	n	n	n

Bioassay records: PubChem, Sanford-Burnham Center for Chemical Genomics
